Experimental data taken from PubChem BioAssay (Tox21).
Inconclusive results are not listed. Entries that show only a call come without a potency. Active and inactive are the calls of the source. The call rests on the fitted dose curve; in most records, active means well fitted cell-killing curve with a large enough effect in the repeat runs; inconclusive means weak or mixed curves, or effect the other way; inactive means flat fitted curve, though single readings scatter.

What was measured:
[1] = cAMP Responsive Elements (CRE) small molecule antagonists, cell-based qHTS assay: qHTS cell viability counter screen (AID 2060913); further: nearly all actives have a fitted effect of over 40% in size
Summary of the method: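 CRE-bla HEK293T cells (2,000/well, 18 h) given compound plus NKH477 0.25 uM final for 3 h at 37C; viability counter-screen by CellTiter-Glo luminescence in same wells after 30 min.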

[2] = cAMP Responsive Elements (CRE) small molecule agonists, cell-based qHTS assay: qHTS cell viability counter screen (AID 2060914);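 further: viability read after 3 h of compound exposure; nearly all actives have a fitted effect of over 50% in size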
Summary of the method: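 HEK 293T CRE-bla; DMEM + 10% dialyzed FBS, 25 mM HEPES; 18 h pre-incubation; compound 3 h, 37 °C/5% CO2; CellTiter-Glo added after reporter read; luminescence after 30 min RT.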

SMILES | Potency [1] | Potency [2]
CNC(=O)c1c(I)c(NC(=O)CCCCC(=O)Nc2c(I)c(C(=O)O)c(I)c(C(=O)NC)c2I)c(I)c(C(=O)O)c1I | inactive | inactive
Cc1cc(NC(=O)C2=C(O)c3ccccc3S(=O)(=O)N2C)no1 | inactive | inactive
CC1=CC(=O)[C@H]2C[C@@H]1C2(C)C | inactive | inactive
CCCCCCCCCCCC[N+](C)(C)CCCS(=O)(=O)[O-] | inactive | inactive
Cc1c(N)cccc1C(F)(F)F | inactive | inactive
COC(=O)c1cc(Cl)c(NC(C)=O)cc1OC | inactive | inactive
